From PubChem BioAssay (NCATS)
Records with an inconclusive call do not appear. Unmarked numbers belong to inactive results. Calls of active or inactive are those of the source. Calls follow the shape of the dose curve; as a rule, active = well fitted inhibition curve with a large enough effect; inconclusive = small, poorly fitted or top-dose-only effect; inactive = flat fitted curve, though single readings scatter. Peptide text beside a SMILES is read from it.

test system: CP325; assay: qHTS profiling for inhibitors of Plasmodium falciparum proliferation (AID 504749); also: nearly all actives have a fitted effect of over 60% in size;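 as to activity, negative = inhibition: 0% = DMSO vehicle and full inhibition = artemisinin control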; conditions: P. falciparum in erythrocytes, SYBR Green DNA, 72 h; series mostly up to 28.7 µM; activity, negative = inhibition: at the top concentration
Method in brief: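 SYBR Green fluorescence of parasite DNA, read after lysis and overnight dark incubation, measured growth over 72 h in erythrocyte culture at 0.3% parasitemia and 2.5% hematocrit. Data normalised to DMSO and 0.29 uM artemisinin, with plate-drift correction.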
Potency is read from the fitted curve at half-maximal effect.

Compound	activity, negative = inhibition	Potency
C=C1C(=CC=C2CCC[C@@]3(C)[C@@H]2CC[C@H]3[C@H](C)CCCC(C)C)C[C@@H](O)C[C@@H]1O	-3.72%	
O=C1C(=O)c2ncccc2-c2cccnc21		1900 nM (active)
O=CCCCC=O	-1.91%	
CCCCC(C)(O)C/C=C/[C@H]1[C@H](O)CC(=O)[C@@H]1CCCCCCC(=O)OC (stereo not given in full)	-0.596%	
CC(C)(C)C(=O)OCOC(=O)[C@@H]1N2C(=O)[C@@H](N=CN3CCCCCC3)[C@H]2SC1(C)C	-0.698% [at 12.8 µM]	
C[C@]12CCC(=O)C=C1CC[C@@H]1[C@@H]2[C@@H](O)C[C@@]2(C)[C@H]1CC[C@]2(O)C(=O)COP(=O)(O)O	-4.05%	
CCOc1ccc(N=Nc2ccc(N)cc2N)cc1	3.39%	
O=C(O)CCC(=O)C(=O)O	1.53%	
CC1=CCC(C(C)(C)O)CC1 (stereo not given)	-2.5%	
CO[C@H](C(=O)[C@@H](O)[C@@H](C)O)C1Cc2cc3cc(O[C@H]4C[C@@H](O[C@H]5C[C@@H](O)[C@H](O)[C@@H](C)O5)[C@@H](O)[C@@H](C)O4)c(C)c(O)c3c(O)c2C(=O)[C@H]1O[C@H]1C[C@@H](O[C@H]2C[C@@H](O[C@H]3C[C@](C)(O)[C@H](O)[C@@H](C)O3)[C@H](O)[C@@H](C)O2)[C@H](O)[C@@H](C)O1 (stereo not given in full)		1690 nM (active)
CCCCCCC(O)C/C=C/CCCCCCCC(=O)O (stereo not given)	6.63%	
Cc1ccccc1OCC(O)CNCCOc1ccc(C(N)=O)cc1 (stereo not given)	-3.48%	
IC(I)I	0.987%	
COC(F)(F)C(Cl)Cl	-2.69%	
Nc1c(N=Nc2ccc(-c3ccc(N=Nc4cc(S(=O)(=O)O)c5ccccc5c4N)cc3)cc2)cc(S(=O)(=O)O)c2ccccc12	-8.07%	
Cc1cc(C(=O)NNCc2ccccc2)no1	0.54% [at 12.8 µM]	
CC1(C)C(C=C(Cl)Cl)C1C(=O)OCc1cccc(Oc2ccccc2)c1 (stereo not given)	1.66%	
CCOC(C)=O	-1.53%	
Cc1c(C)c2c(c(C)c1O)CC[C@@](C)(CCC[C@@H](C)CCC[C@@H](C)CCCC(C)C)O2	1.36%	
CCCCCCCC(=O)O	-0.123%	
CC1(C)S[C@@H]2[C@H](NC(=O)[C@@H](NC(=O)N3CCNC3=O)c3ccccc3)C(=O)N2[C@H]1C(=O)O	1.06% [at 12.8 µM]	
O=C(COc1ccc(Cl)cc1)OCCNC12CC3CC(CC(C3)C1)C2	-8.68%	
O=C(O)c1cc(=O)c2c3nc4ccccc4oc-3cc(=O)c2[nH]1	-9.28%	
C[C@]12O[C@H](C[C@]1(O)CO)n1c3ccccc3c3c4c(c5c6ccccc6n2c5c31)CNC4=O		536 nM (active)
C[C@@H]1CCC2[C@@H](C)[C@@H](O)O[C@@H]3O[C@@]4(C)CC[C@@H]1[C@@]23OO4 (stereo not given in full)		4.8 nM (active)
CC(=O)N[C@@H](CC(=O)O)C(=O)N[C@@H](CCC(=O)O)C(=O)O (Ac-Asp-Glu-OH)	-1.12%	
COCC(=O)Nc1cc(Sc2ccccc2)ccc1N=C(NC(=O)OC)NC(=O)OC	7.54%	
Nc1c(Br)cc(Br)cc1CNC1CCC(O)CC1 (stereo not given)	-14.9%	
NC(=O)c1ncn(C2OC(CO)C(O)C2O)n1 (stereo not given)	-3.65%	
COc1ccc2c3c1O[C@H]1C[C@@H](O)C=C[C@@]31CCN(C)C2	-6.18%	
